Screening data deposited in PubChem BioAssay by National Center for Advancing Translational Sciences (NCATS).
DT40 TDP1 no CPT – qHTS for Inhibitors of human tyrosyl-DNA phosphodiesterase 1 (TDP1): qHTS in cells in absence of CPT | DT40 Tdp1-/- hTDP1 cells, no CPT, ATP luminescence, 48 h | Potency, µM (top dose mostly 46.2 µM), for inactives: top-dose activity change, negative = growth inhibition, actives largely listed as inhibitors | actives 15% (n = 420,000) | AID 686978, 2013; further: potency means the concentration at half of the fitted maximal effect; nearly all actives have a fitted effect of over 55% in size
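Seeded 400 DT40-hTDP1 cells/well (vehicle DMSO, no 20 nM CPT); pinned compounds; ≥48 hr at 37 °C; CellTiter-Glo luminescence as viability measure.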
HT1080NT lethal – kills 2HG-producing HT-1080-NT fibrosarcoma cells; HT-1080-NT fibrosarcoma viability, CellTiter-Glo ATP luminescence, 48 h; Potency, µM (series often up to 46.1 µM), for the others: at the highest dose activity, negative = less viability, usual class: cytotoxic; actives 1.6% (n = 360,000);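 further: NT is the 2HG producing partner of a matched IDH1 knockdown line; potency means the concentration at half of the fitted maximal effect; 0% = DMSO-treated cells and -100% = media-only wells without cells; nearly all actives have a fitted effect of over 55% in size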
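Viability of the 2HG-overproducing fibrosarcoma line after 48 hours of compound exposure at 37 degrees C was determined by luminescence with CellTiter-Glo, and concentration-effect curves were then fitted and categorized.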
HT1080 IDH1KD tx – HT-1080 IDH1 knockdown cell toxicity (counter line); HT-1080 IDH1 knockdown viability, ATP luminescence, 48 h; Potency, µM (doses to about 46.1 µM), without a hit: at the top dose activity, negative = toxicity, hits mostly cytotoxic; actives 2% (n = 360,000);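 further: potency means the concentration at half of the fitted maximal effect; 0% = DMSO wells and -100% = cell-free medium wells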
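Assay cells: HT-1080 with IDH1 knockdown, 750 per well, RPMI/5% FBS. Exposure: 48 h at 37 °C following 2 h pre-incubation. Read: CellTiter-Glo luminescence; fitted concentration-response, curve class assigned.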
TDP1 cell CPT – growth inhibition of DT40 Tdp1-/-;hTDP1 cells with camptothecin (screen for TDP1 inhibitors) | chicken DT40 Tdp1-/-;hTDP1 cells + 20 nM CPT, ATP luminescence, 48 h | actives 12% (n = 420,000) | AID 686979 | Potency, µM (highest dose often 46.2 µM), without a hit: at the top dose activity change, negative = growth inhibition, hits mostly inhibitors; further: potency means the concentration at half of the fitted maximal effect; nearly all actives have a fitted effect of over 55% in size
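Cell growth measured by CellTiter-Glo luminescence after a minimum 48 h, 37 C compound exposure with 20 nM CPT in Tdp1-knockout DT40 cells stably expressing hTDP1, seeded 400/well; qHTS titration format.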
IL-1B inflam inh – blocks inflammasome-driven IL-1 beta release; actives 4.7% (n = 360,000); activity change, % at 57.5 µM; THP-1 LPS/ATP IL-1B secretion, AlphaLISA, 16 h; stronger effect = lower value; in the data active means activity change below about -50%; inconclusive means mostly about -30% to -49%
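THP-1 cells pretreated 1 hr with compounds (up to 57.5 uM final), then stimulated with LPS (250 ng/mL final) plus ATP (1.25 mM final); secreted IL-1B measured by AlphaLISA after 16 hr, decreased signal indicating inhibition.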
ALOX12 inh – blocks human arachidonate 12S-lipoxygenase. purified 12hLO, xylenol orange hydroperoxide absorbance. Potency, µM (highest dose often 108 µM), for the others: top-dose activity change, negative = inhibition, actives largely listed as inhibitors. actives 1.1% (n = 580,000); further: potency means the concentration at half of the fitted maximal effect
Target sequence (P18054 whole entry, looked up): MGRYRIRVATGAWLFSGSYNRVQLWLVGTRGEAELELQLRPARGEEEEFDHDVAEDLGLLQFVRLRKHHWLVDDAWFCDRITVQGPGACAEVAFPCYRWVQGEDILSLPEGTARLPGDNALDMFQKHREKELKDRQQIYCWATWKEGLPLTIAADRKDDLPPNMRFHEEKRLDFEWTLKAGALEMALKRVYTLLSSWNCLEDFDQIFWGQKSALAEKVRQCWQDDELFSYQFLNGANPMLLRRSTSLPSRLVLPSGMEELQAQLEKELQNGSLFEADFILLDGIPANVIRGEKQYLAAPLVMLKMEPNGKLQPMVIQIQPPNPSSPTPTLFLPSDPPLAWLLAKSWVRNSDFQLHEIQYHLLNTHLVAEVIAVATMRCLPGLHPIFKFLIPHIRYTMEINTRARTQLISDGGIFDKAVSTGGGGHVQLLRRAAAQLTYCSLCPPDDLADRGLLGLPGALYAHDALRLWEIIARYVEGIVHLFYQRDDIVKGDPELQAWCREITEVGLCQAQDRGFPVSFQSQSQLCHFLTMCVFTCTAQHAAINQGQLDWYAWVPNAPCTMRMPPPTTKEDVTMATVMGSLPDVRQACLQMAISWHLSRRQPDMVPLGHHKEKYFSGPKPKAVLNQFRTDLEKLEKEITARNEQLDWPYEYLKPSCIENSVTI
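Purified human 12hLO at 150 nM in 25 mM Hepes, 0.01% Triton X-100, pH 7.0, preincubated 15 min at room temperature with compound. Reaction started with 40 uM arachidonic acid, 30 min at room temperature. Hydroperoxide measured by Fe-xylenol orange, 573/405 nm absorbance ratio.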
An asterisk follows results filed as active; u = inconclusive; x = no result shown; ! = not active in a repeat; [ ] = dose if it differs, or a comment. Many of the other results were omitted from the sample, so hits are more common in it than they were. Unless noted, the call rests on the fitted dose curve; in most records, active means well fitted curve in the direction sought with a large enough effect; inconclusive means small, poorly fitted or top-dose-only effect, or another doubt; inactive means no such curve, though single readings can be large; an effect the other way counts as inactive or inconclusive. Unless noted, on the % scale 0 is the no-effect control and ±100 the full control effect.

SMILES	DT40 TDP1 no CPT	HT1080NT lethal	HT1080 IDH1KD tx	TDP1 cell CPT	IL-1B inflam inh	ALOX12 inh
Cc1oc(-c2cccs2)nc1CC(=O)Nc1ccccc1C(C)(C)C	x	x	x	x	x	-8.9%
CCN(CC)CCNC(=O)c1nn(-c2ccc(Cl)cc2)c2c1CCc1cc(OC)ccc1-2	20.6µM*	-6.4%	u	u	-102.9*	u
CCOC(=O)Nc1nc(-c2ccc(Cl)cc2Cl)cs1	10.3µM*	29.6%	22.1%	u	-29.4	-29.5%
CN(C)c1cc2c(cc1NS(=O)(=O)c1ccccc1)n(C)c(=O)n2C	u	-3.0%	-1.5%	u	4.1	u
CCCCN1C(=N)N([C@@H](C)CN2CCC[C@H]2CN2C(N)=NC[C@H]2CC(C)C)C[C@H]1[C@H](C)CC	16.4µM*	7.2%	0.6%	23.1µM*	0.0	14.9%
CN(C)CCC(=O)c1ccc(Cl)cc1	4.61µM*	-2.9%	9.5%	2.59µM*	-5.5	-16.6%
CCN1CCC2(CC1)Cc1ccccc1CN(S(=O)(=O)c1ccccc1)C2	x	x	x	x	x	3.9%[6.33 µM]
N#CC(C(=O)CCc1ccccc1)C(=O)Nc1ccccc1Cl (centres undefined)	x	x	x	x	x	-0.5%
O=S(=O)(Nc1ccc(-c2cn3ccsc3n2)cc1)c1ccccc1	x	x	x	x	x	35.5µM*
Cc1c(Cl)cccc1NC(=O)Cn1c(=O)cc(C)c2c(C)nn(-c3cccc(F)c3)c21	-19.7%	x	x	0.3%	x	-25.7%
N#C/C(=C/c1ccc(Cl)cc1)C(=O)OCC(=O)N1CCCCC1	x	x	x	x	x	-6.5%
O=S(=O)(Nc1ccc(-c2cn3cccnc3n2)cc1)c1ccccc1	-17.0%	-2.9%	9.1%	-3.8%	-14.9	0.5%
O=C1Cc2c([nH]c3ccc(Br)cc23)-c2ccccc2N1	u	-24.2%	u	u	-97.2*	u
CCCNc1ncnc2onc(-c3ccc(Cl)cc3)c12	x	x	x	x	x	-0.1%
CC1(C)C(c2ccc(Cl)cc2)=[N+]([O-])C(C)(C)N1O	x	x	x	x	x	-5.3%
O=c1c2c(CO)c(-c3ccc(F)cc3)nn2ccn1Cc1cc(F)ccc1F	x	x	x	x	x	46.0%
Cc1ccc2[nH]c(=O)c(CN(Cc3cccs3)Cc3nnnn3Cc3ccco3)cc2c1	17.8µM*	x	x	u	x	x
Cc1ccc(CSc2nnc(-c3cccc(S(=O)(=O)N4CCOCC4)c3)n2CC(C)C)cc1	8.2µM*	-4.7%	-17.0%	13µM*	u	-23.9%
Cc1cc([N+](=O)[O-])ccc1NC(=O)Nc1ccccc1F	u	-1.0%	-12.9%	u	-99.4*	-15.2%
CCn1c(=O)c2cc(C(=O)N3CCN(c4cccc(OC)c4)CC3)sc2c2ccccc21	13µM*	x	x	18.4µM*	x	-11.3%
CCCC(C)C(=O)Nc1nc(C)c(-c2csc(Nc3ccc(Cl)cc3)n2)s1 (centres undefined)	25.9µM*	0.0%	-8.1%	u	-2.8	u
COc1ccc(C(=O)Nc2ccccc2C(=O)N/N=C/c2ccccn2)cc1OC	6.51µM*	u	u	4.61µM*	x	12.6%
CC(=O)c1c(O)c(C)c(O)c2c1OC1=CC(=O)C(C(C)=O)C(=O)C12C (centres undefined)	0.1%	x	x	2.6%	x	x
CCc1ccc(N2CC(C(=O)Nc3ccc(S(=O)(=O)N4CCOCC4)cc3)CC2=O)cc1 (centres undefined)	u	-7.7%	-1.5%	u	-60.6*	u
COc1ccc(C2=NS(=O)(=O)N(C)C(C(=O)NC3CCCC3)=C2)cc1	u	8.1%	-3.3%	-9.1%	18.0	3.1%
